Assay outcomes: PubChem, Johns Hopkins Ion Channel Center
CHT block: inhibitors of human choline transporter CHT | High affinity choline transporter 1 (Homo sapiens), Q9GZV3 | CHT-expressing cells, membrane potential dye, choline response; active compounds read low | B-score at 10 µM | 310,000 tested, 0.86% active | AID 488975, 2010;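 active means B-score over 3 SD under the library average, and starting fluorescence ratio not unusually high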;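 further: choline stimulus applied at its EC90 after an EC20 pre-addition; B-score computed on integrated fluorescence ratio after choline addition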
TMEM16A inh: TMEM16A chloride channel inhibitors, primary screen, cell-based, HTS; Anoctamin-1 (Mus musculus), Q8BHY3; HEK293 TMEM16A/YFP iodide influx fluorescence, ionomycin; normalized B-score (activity score, 25-100; higher = stronger inhibition) at 10 µM; 310,000 tested, 1.2% active;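 active means ratio plate-corrected score three or more library SD toward inhibition, starting fluorescence score within five deviations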;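 further: score derived from kinetic fluorescence span divided by baseline fluorescence per well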
CHT allo act: CHT positive allosteric modulators, primary screen, cell-based, membrane potential dye, choline EC20; 310,000 tested, 0.49% active; B-score at 10 µM; High affinity choline transporter 1 (Homo sapiens), Q9GZV3; AID 488977, 2010; CHT-expressing cells; active compounds read high; LV-AA mutant CHT in HEK293 cells;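 active means initial fluorescence not abnormally high and integrated response B-score, plate-corrected, over 3 SD above library mean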
ANO1 activ: TMEM16A chloride channel activators or potentiators, primary screen, cell-based, HTS. Anoctamin-1 (Mus musculus), Q8BHY3. AID 623877, 2012. HEK293 TMEM16A/YFP-H148Q/I152L, iodide quench fluorescence; active compounds read low. B-score at 10 µM. 340,000 tested, 0.3% active;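 active means fluorescence-ratio B-score plate-corrected deviation score at least 3 library SD below zero, with starting fluorescence score within 5 deviations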;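 further: channel opened by trigger with iodide after compound preincubation; score built on the fluorescence ratio of max minus min over baseline; more negative score means more quench and so TMEM16A activation or potentiation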
TMEM16A reconf: TMEM16A chloride channel inhibitors, confirmation, cell-based, re-confirmation; AID 652189, 2013; 2,300 tested, 39% active; HEK293 TMEM16A/YFP-H148Q, iodide quench fluorescence; ionomycin added to raise cell calcium; shares compounds with TMEM16A inh; inhibition, % at 10 µM;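 active means mean duplicate percent inhibition, scaled so buffer wells are 0 and the reference blocker 100, over three buffer SD above buffer mean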
HEK293 Ca mobil: calcium mobilization in TMEM16A/YFP HEK293 cells, confirmation, counter-screen for TMEM16A inhibitor project; shares compounds with TMEM16A inh; Fluo4 calcium mobilization; calcium response (% of ionomycin), % at 10 µM; 2,300 tested, 2% active;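 active means duplicate-averaged calcium signal over 20% of the ionomycin maximum, relative to buffer baseline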;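 further: each well's signal is peak minus trough fluorescence divided by its pre-addition baseline; 0% = buffer wells and 100% = ionomycin wells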
YFP-HEK293 quench: iodide YFP quench changes in parental YFP-HEK293, counter-screen for TMEM16A inhibitor project, cell-based | shares compounds with TMEM16A inh | ionomycin | YFP ratio F(max-min)/F0 at 10 µM | 2,300 tested, under 10 active;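 active means yellow fluorescent protein signal ratio exceeding the buffer control mean by over 5 SD of those controls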;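 further: ratio is mean of duplicate wells from kinetic YFP trace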
ClC-1 inh: ClC-1 chloride channel inhibition, selectivity assay for TMEM16A inhibitor project, cell-based, voltage-dependent ClC-1; shares compounds with TMEM16A inh; ratio percent, % at 10 µM; 2,300 tested, under 10 active; CHO ClC-1-YFP, iodide influx fluorescence quench; iodide control reads 0, buffer control 100;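 active means duplicate-mean ratio percent above the mean of iodide-only control wells, which defines zero, plus 5 of their SD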;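 further: higher percent means stronger block of ClC-1 iodide influx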
Numbers without * were called inactive. In the library only some 2.4% were active in any assay of this set; here they are far more common.

Screening O=C(CSc1ccc2nnc(-c3ccccc3)n2n1)NCc1ccco1 returned CHT block inactive, TMEM16A inh 100*, CHT allo act inactive, ANO1 activ inactive, TMEM16A reconf inactive, HEK293 Ca mobil inactive, YFP-HEK293 quench -0.97 and ClC-1 inh -7.
Screening CN(CC1CCCO1)S(=O)(=O)c1ccc(C(=O)Nc2nnc(-c3ccccc3)o2)cc1 (configuration not stated) returned CHT block inactive, TMEM16A inh inactive, CHT allo act inactive and ANO1 activ inactive.
`COc1ccc(N/C(=C2\CCCC2=O)C2CCCCC2)cc1` gave CHT block inactive, TMEM16A inh inactive, CHT allo act inactive, ANO1 activ inactive, TMEM16A reconf inactive, HEK293 Ca mobil inactive, YFP-HEK293 quench -1 and ClC-1 inh -15.
`Fc1ccc(-c2nnc(CN3CCN(c4ncc(C(F)(F)F)cc4Cl)CC3)o2)cc1` gave CHT block inactive, TMEM16A inh 100*, CHT allo act inactive, ANO1 activ inactive, TMEM16A reconf inactive, HEK293 Ca mobil inactive, YFP-HEK293 quench -1.1 and ClC-1 inh -19.
Screening Cc1nnc2c3ccccc3c(-c3ccc(O)cc3)nn12 returned CHT block inactive, TMEM16A inh 25*, CHT allo act inactive, ANO1 activ inactive, TMEM16A reconf inactive, HEK293 Ca mobil inactive, YFP-HEK293 quench -1.2 and ClC-1 inh -6.
CCCCN(C(=O)CSCC(=O)Nc1cccc(C)c1)c1c(N)n(CCCC)c(=O)[nH]c1=O was read as CHT block inactive, TMEM16A inh inactive, CHT allo act inactive and ANO1 activ inactive.
Screening S=C(NCCN1CCOCC1)N/N=C/c1c2ccccc2cc2ccccc12 returned CHT block inactive, TMEM16A inh inactive, CHT allo act inactive and ANO1 activ inactive.
For CC(C)OC(=O)c1cc(Cl)c(=O)n(Cc2ccc(Cl)cc2Cl)c1 the results were CHT block inactive, TMEM16A inh inactive, CHT allo act inactive and ANO1 activ inactive.
CC(C)(C)OC(=O)C[C@@H]1C/C=C\C[C@H](CC(=O)N[C@H](CO)Cc2ccccc2)C(=O)N2CCC[C@H]2COC1=O was read as ANO1 activ inactive.
`CCCCCCCCNc1ncnc2ccccc12` gave CHT block inactive, TMEM16A inh 100*, CHT allo act inactive, ANO1 activ inactive, TMEM16A reconf 38%*, HEK293 Ca mobil inactive, YFP-HEK293 quench -1 and ClC-1 inh -36.
Screening O=C(CN1CCN(c2nc(-c3ccc(Cl)cc3)cs2)CC1)NCc1ccco1 returned CHT block inactive, TMEM16A inh 25*, CHT allo act inactive, TMEM16A reconf inactive, HEK293 Ca mobil 20%*, YFP-HEK293 quench -0.95 and ClC-1 inh 4.
`CC1C(=O)N(Cc2cccc(F)c2)c2ccccc2N1C(=O)c1ccccc1` (configuration not stated) gave CHT block inactive, TMEM16A inh inactive, CHT allo act inactive and ANO1 activ inactive.
`Cc1ccc(S(=O)(=O)N(C)CC(=O)OCC(=O)c2ccc3c(c2)NC(=O)CO3)cc1` gave ANO1 activ inactive.
`Cc1nc2ccccc2c2c1CC(C(C)(Cl)Br)O2` (configuration not stated) gave CHT block inactive, TMEM16A inh 25*, CHT allo act inactive, ANO1 activ inactive, TMEM16A reconf 18%*, HEK293 Ca mobil inactive, YFP-HEK293 quench -1 and ClC-1 inh -20.
Screening O=C(NC(NC(=S)Nc1ccc(Cl)c(Cl)c1)C(Cl)(Cl)Cl)c1ccco1 (configuration not stated) returned CHT block inactive, TMEM16A inh 100*, CHT allo act inactive, ANO1 activ inactive, TMEM16A reconf 36%*, HEK293 Ca mobil inactive, YFP-HEK293 quench -0.88 and ClC-1 inh -21.
`O=C(CCNS(=O)(=O)c1ccc(OC(F)(F)F)cc1)N1CCN(C/C=C/c2ccccc2)CC1` gave CHT block inactive, TMEM16A inh 25*, CHT allo act inactive, ANO1 activ inactive, TMEM16A reconf inactive, HEK293 Ca mobil inactive, YFP-HEK293 quench -1.1 and ClC-1 inh -4.
Cn1c(CNS(=O)(=O)c2ccc(F)cc2)n[nH]c1=S was read as CHT block inactive, TMEM16A inh 100*, CHT allo act inactive, ANO1 activ inactive, TMEM16A reconf inactive, HEK293 Ca mobil inactive, YFP-HEK293 quench -1 and ClC-1 inh -10.
Screening COc1ccc(-c2nnc3ccc(SCC(=O)NCc4ccco4)nn23)cc1 returned CHT block inactive, TMEM16A inh inactive, CHT allo act inactive and ANO1 activ inactive.
CCCc1cc(C(=O)Cc2ccc(C(=O)OCC)o2)c(O)cc1O was read as CHT block inactive, TMEM16A inh 100*, CHT allo act inactive, ANO1 activ inactive, TMEM16A reconf 66%*, HEK293 Ca mobil inactive, YFP-HEK293 quench -0.84 and ClC-1 inh -1.
`Cc1ccc(O)c(C2=Nc3ccccc3N=C(c3cccs3)C2)c1` gave CHT block inactive, TMEM16A inh inactive, CHT allo act inactive and ANO1 activ inactive.
For O=C(NCc1nc2ccccc2[nH]1)C1=C[C@H](c2coc3ccccc3c2=O)C[C@H](OCCCCO)O1 the results were CHT block inactive, TMEM16A inh inactive, CHT allo act inactive and ANO1 activ inactive.
Cc1nc(C(F)(F)F)c(C(=O)N=CN(C)C)s1 was read as CHT block inactive, TMEM16A inh inactive, CHT allo act inactive and ANO1 activ inactive.
